Data reported in PubChem BioAssay (NCATS).
Results filed as inconclusive are left out. Active and inactive are the calls of the source. Calls come from the whole dose curve; as a rule, active = well fitted inhibition curve with a large enough effect; inconclusive = small, poorly fitted or top-dose-only effect; inactive = flat fitted curve, though single readings scatter.

molecular target: Voltage-gated inwardly rectifying potassium channel KCNH2 (Homo sapiens) (UniProt Q12809); test: qHTS Assay for Small Molecule Inhibitors of the Human hERG Channel Activity (AID 588834); details: U2OS BacMam hERG, FluxOR thallium flux fluorescence; series mostly up to 46.1 µM; activity change, negative = inhibition: at the top concentration;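 note: lower thallium flux fluorescence means stronger hERG block; nearly all actives have a fitted effect of over 50% in size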; note: potency is the fitted concentration of half-maximal effect; for activity change, negative = inhibition: top concentration of the series differs between compounds; % is set by controls: 0 for no effect and ±100 for the full control effect
Sequence (Q12809 whole entry, looked up): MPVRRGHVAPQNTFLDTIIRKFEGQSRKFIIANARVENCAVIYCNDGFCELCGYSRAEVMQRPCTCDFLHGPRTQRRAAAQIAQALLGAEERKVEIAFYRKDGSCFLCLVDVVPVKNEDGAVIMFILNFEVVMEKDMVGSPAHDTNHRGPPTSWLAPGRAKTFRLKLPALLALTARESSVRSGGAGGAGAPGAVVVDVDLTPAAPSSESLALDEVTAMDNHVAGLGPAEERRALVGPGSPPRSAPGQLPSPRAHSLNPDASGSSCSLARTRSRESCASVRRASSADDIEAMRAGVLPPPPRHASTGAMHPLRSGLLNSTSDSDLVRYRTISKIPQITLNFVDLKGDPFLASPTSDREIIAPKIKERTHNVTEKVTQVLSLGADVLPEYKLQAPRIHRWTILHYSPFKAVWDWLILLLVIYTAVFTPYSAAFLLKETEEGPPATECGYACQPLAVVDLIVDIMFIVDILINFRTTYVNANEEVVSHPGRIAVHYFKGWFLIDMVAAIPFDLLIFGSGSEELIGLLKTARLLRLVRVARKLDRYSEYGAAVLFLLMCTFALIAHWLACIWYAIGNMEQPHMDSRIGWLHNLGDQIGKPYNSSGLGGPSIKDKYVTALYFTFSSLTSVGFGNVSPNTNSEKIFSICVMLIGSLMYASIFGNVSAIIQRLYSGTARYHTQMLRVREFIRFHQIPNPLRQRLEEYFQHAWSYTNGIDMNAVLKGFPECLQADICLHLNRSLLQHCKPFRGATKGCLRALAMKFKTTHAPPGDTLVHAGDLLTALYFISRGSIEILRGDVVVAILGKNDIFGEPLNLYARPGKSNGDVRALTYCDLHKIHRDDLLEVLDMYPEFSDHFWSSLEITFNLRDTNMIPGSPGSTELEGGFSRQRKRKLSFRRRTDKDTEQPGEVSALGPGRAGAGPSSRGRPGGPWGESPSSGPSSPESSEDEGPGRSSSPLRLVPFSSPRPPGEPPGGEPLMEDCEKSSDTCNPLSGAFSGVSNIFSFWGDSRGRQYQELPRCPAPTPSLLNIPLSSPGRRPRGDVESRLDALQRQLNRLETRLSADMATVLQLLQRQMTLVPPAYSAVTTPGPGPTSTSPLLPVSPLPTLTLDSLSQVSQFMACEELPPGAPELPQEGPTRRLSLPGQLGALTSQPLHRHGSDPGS
Procedure, shortened: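 Measured: FluxOR fluorescence after thallium stimulation in U2OS cells transduced with hERG by baculovirus. Compounds pre-incubated around 10 min; medium Opti-MEM with 2% FCS. AC50 from Hill equation.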

SMILES | activity change, negative = inhibition | Potency
O=C1C=C2C=C[C@@H]3C[C@@]2(O1)[C@H]1CCCCN31 | 7.29% (inactive) | –
CCC1C(C)=NN=C(c2ccc(OC)c(OC)c2)c2cc(OC)c(OC)cc21 (centres undefined) | 11.4% (inactive) | –
C[C@]12CC[C@H](OS(=O)(=O)O)CC1=CC[C@@H]1[C@@H]2CC[C@]2(C)C(=O)CC[C@@H]12 | 14.2% (inactive) | –
CCCN1CCCC2Cc3[nH]ncc3CC21 (centres undefined) | – | inactive
CN(C)[C@H](Cc1ccccc1)c1ccccc1 | 3.69% (inactive) | –
C#CCN1CC(=O)N(COC(=O)C2C(C=C(C)C)C2(C)C)C1=O (centres undefined) | 5.66% (inactive) | –
CN1[C@H]2CC[C@@H]1[C@@H](C(=O)O)[C@@H](OC(=O)c1ccccc1)C2 | 13.4% (inactive) | –
S=C(S)N1CCNCC1 | -4.1% (inactive) | –
CCN(CC)C(=O)/C(Cl)=C(\C)OP(=O)(OC)OC | 5.53% (inactive) | –
OC[C@@H](O)[C@H]1O[C@@H]2O[C@@H](C(Cl)(Cl)Cl)O[C@@H]2[C@H]1O | -1.92% (inactive) | –
CC(=O)O[C@H]1C[C@H](O[C@H]2[C@@H](O)C[C@H](O[C@H]3[C@@H](O)C[C@H](O[C@H]4CC[C@@]5(C)[C@H](CC[C@@H]6[C@@H]5C[C@@H](O)[C@]5(C)[C@@H](C7=CC(=O)OC7)CC[C@]65O)C4)O[C@@H]3C)O[C@@H]2C)O[C@H](C)[C@H]1O[C@@H]1O[C@H](CO)[C@@H](O)[C@H](O)[C@H]1O | -13.7% (inactive) | –
COCC(C)N(C(=O)CCl)c1c(C)csc1C (centres undefined) | 14.9% (inactive) | –
CCC1(c2ccccc2)C(=O)NC(=O)N(C)C1=O (centres undefined) | 9.73% (inactive) | –
C[N+]1([O-])[C@@H]2CC[C@H]1CC(OC(=O)C(CO)c1ccccc1)C2 (some centres undefined) | – | inactive
CCN(CC)c1ncnc2c1ncn2[C@@H]1O[C@H](COP(=O)(O)OP(=O)(O)C(Br)(Br)P(=O)(O)O)[C@@H](O)[C@H]1O | 4.99% (inactive) | –
COC1=CC=C2[C@H]3Cc4ccc(OC)c5c4[C@@]2(CCN3C)[C@H]1O5 | -2.06% [at 20.6 µM] (inactive) | –
CN1CCCC(=C(c2cccs2)c2cccs2)C1 | – | 8.91 µM (active)
CC(C)(O)C1C2OC(=O)C1C1(O)CC3OC34C(=O)OC2C14C (centres undefined) | 1.48% (inactive) | –

SMILES | activity change, negative = inhibition | Potency
CCC1(c2ccccc2)C(=O)NC(=O)NC1=O | 5.96% (inactive) | –
CCOc1ccc2c3c1O[C@H]1[C@@H](O)C=C[C@H]4[C@@H](C2)N(C)CC[C@@]341 | -1.99% (inactive) | –
N#CC1(N2CCCCC2)CCCCC1 | -12.8% (inactive) | –
COc1cc2c(cc1OC)[C@@]13CCN4CC5=CCO[C@H]6CC(=O)N2[C@H]1[C@H]6[C@H]5C[C@H]43 | -12.5% (inactive) | –
Cn1sc(Cl)cc1=O | 6.44% (inactive) | –
C#CC(C)(O)CC (centres undefined) | 10.4% (inactive) | –
C[C@@H]([C@H](O)c1ccccc1)N(C)C | -1.1% (inactive) | –
CN[C@H]1C[C@@H](N)[C@H](O)[C@@H](O[C@@H]2O[C@H](CO)[C@H](O)[C@@H]3OC4(O[C@H]23)O[C@H](C(N)CO)[C@H](O)[C@H](O)[C@H]4O)[C@@H]1O (some centres undefined) | 1.51% (inactive) | –
CCC(=O)O[C@]1(c2ccccc2)CCN(C)C[C@H]1C | -14.4% (inactive) | –
C[C@H]1CC[C@]2(NC1)O[C@H]1C[C@H]3[C@@H]4CC[C@H]5C[C@@H](O[C@@H]6O[C@H](CO)[C@H](O[C@@H]7O[C@H](CO)[C@@H](O)[C@H](O[C@@H]8OC[C@@H](O)[C@H](O)[C@H]8O)[C@H]7O[C@@H]7O[C@H](CO)[C@@H](O)[C@H](O)[C@H]7O)[C@H](O)[C@H]6O)CC[C@]5(C)[C@H]4CC[C@]3(C)[C@H]1[C@@H]2C | – | 15.8 µM (active)
CC(=O)O[C@H]1CC[C@@]2(C)C(=CC[C@@H]3[C@@H]2CC[C@]2(C)C(=O)CC[C@@H]32)C1 | -3.11% [at 20.6 µM] (inactive) | –
CCCC(C)C1(CC)C(=O)NC(=O)NC1=O (centres undefined) | 3.04% (inactive) | –
Clc1ccc(Cl)cc1 | -13.7% (inactive) | –
COc1ccc2c3c1O[C@H]1[C@@H](O)C=C[C@H]4[C@@H](C2)NCC[C@@]341 | 0.737% (inactive) | –
CC(=O)OO | 0.147% (inactive) | –
Cc1ccccc1-n1c(CF)nc2ccc(N)cc2c1=O | 8.42% (inactive) | –
Cc1ccccc1-n1c(C)nc2ccccc2c1=O | 5.91% (inactive) | –
[N-]=[N+]=CC(=O)OCC(N)C(=O)O (centres undefined) | 30.8% (inactive) | –

molecular target: Luciferin 4-monooxygenase (Photinus pyralis) (UniProt P08659); test: Biochemical firefly luciferase enzyme assay for NPC (AID 624030);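 note: purified P. pyralis luciferase at 10 nM with luciferin and ATP substrate; 0% = DMSO and -100% = full luciferase inhibition by PTC124 control; nearly all actives have a fitted effect of over 70% in size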; details: purified P. pyralis luciferase, luminescence, 5 min; series mostly up to 58.6 µM; activity change, negative = inhibition: at the top concentration
Sequence (P08659 whole entry, looked up): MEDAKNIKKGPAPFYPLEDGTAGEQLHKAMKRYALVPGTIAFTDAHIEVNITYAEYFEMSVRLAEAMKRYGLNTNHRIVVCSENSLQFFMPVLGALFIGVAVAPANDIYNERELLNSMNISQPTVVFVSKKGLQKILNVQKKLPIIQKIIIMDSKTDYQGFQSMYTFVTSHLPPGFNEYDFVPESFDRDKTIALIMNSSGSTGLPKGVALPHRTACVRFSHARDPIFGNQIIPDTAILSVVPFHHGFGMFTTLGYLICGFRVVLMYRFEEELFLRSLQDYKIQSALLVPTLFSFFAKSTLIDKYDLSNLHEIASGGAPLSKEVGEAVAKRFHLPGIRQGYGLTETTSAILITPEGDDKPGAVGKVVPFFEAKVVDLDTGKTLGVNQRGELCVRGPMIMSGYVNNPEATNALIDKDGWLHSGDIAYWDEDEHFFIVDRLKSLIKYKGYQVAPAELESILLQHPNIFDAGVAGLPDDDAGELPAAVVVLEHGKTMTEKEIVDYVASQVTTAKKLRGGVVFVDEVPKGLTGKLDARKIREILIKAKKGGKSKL
Procedure, shortened: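 Direct inhibition of firefly luciferase enzyme (10 nM final, 50 mM Tris Acetate) assessed by luminescence within 5 minutes. Percent activity scaled between DMSO and PTC124 positive control, with concentration-effect curves classified by fit quality and response.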

SMILES | activity change, negative = inhibition
CCC1C(C)=NN=C(c2ccc(OC)c(OC)c2)c2cc(OC)c(OC)cc21 (centres undefined) | -2.79% (inactive)
S=C(S)N1CCNCC1 | 2.73% (inactive)
CCN(CC)C(=O)/C(Cl)=C(\C)OP(=O)(OC)OC | 1.1% (inactive)
COCC(C)N(C(=O)CCl)c1c(C)csc1C (centres undefined) | -0.638% (inactive)
CCC1(c2ccccc2)C(=O)NC(=O)N(C)C1=O (centres undefined) | 0.667% (inactive)
COC1=CC=C2[C@H]3Cc4ccc(OC)c5c4[C@@]2(CCN3C)[C@H]1O5 | -0.648% [at 24.9 µM] (inactive)
CN1CCCC(=C(c2cccs2)c2cccs2)C1 | -1.5% (inactive)
CC(C)(O)C1C2OC(=O)C1C1(O)CC3OC34C(=O)OC2C14C (centres undefined) | -0.039% (inactive)
CCC1(c2ccccc2)C(=O)NC(=O)NC1=O | 0.523% (inactive)
CCOc1ccc2c3c1O[C@H]1[C@@H](O)C=C[C@H]4[C@@H](C2)N(C)CC[C@@]341 | 0.209% (inactive)
N#CC1(N2CCCCC2)CCCCC1 | 0.106% (inactive)
Cn1sc(Cl)cc1=O | 2.95% (inactive)
C#CC(C)(O)CC (centres undefined) | 1.99% (inactive)
CCCC(C)C1(CC)C(=O)NC(=O)NC1=O (centres undefined) | 1.43% (inactive)
Clc1ccc(Cl)cc1 | -1.76% (inactive)
CC(=O)OO | -0.668% (inactive)
Cc1ccccc1-n1c(C)nc2ccccc2c1=O | -5.12% [at 123 µM] (inactive)
[N-]=[N+]=CC(=O)OCC(N)C(=O)O (centres undefined) | -3.44% (inactive)
